Measurements from PubChem BioAssay.
Measured potencies and affinities stand elsewhere. Records with an inconclusive call do not appear. Active and inactive are the calls of the source. Unless noted, how the calls were made is not given here.

How the values were obtained:
[1] = RMG-1 ovarian cancer cell viability loss – cherry-pick, dose response (AID 687029;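 active means signal drop whose fitted half-maximal concentration is at most twice the top valid dose, in every test run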;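 further: cells exposed to compound for 96 hours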)
[2] = IOSE-T80 viability loss, PAX8-independent line – cell-based, cherry-pick, selectivity assay for PAX8 inhibitor project, dose response (AID 687032;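 active means fitted half-maximal concentration for viability loss no higher than twice the top valid dose, in every repeat run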;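 further: cells exposed to compound for 96 h before reading; 0% = neutral control wells and -100% = 2 µM mitoxantrone kill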)
[3] = CMV-driven luciferase expression suppression in HEK293 – cell-based, luminescence, dry powder, counter-screen for Pax8 inhibitor project, dose response (AID 743020;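 active means signal-lowering compounds whose fitted half-maximal concentration is at or below twice the top tested dose in every run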;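 further: HEK293 cells stably expressing the CMV luciferase reporter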)
[4] = general cell-killing toxicity readout – plate reader, dry powder samples, cytotoxicity control for PAX8 inhibitor project, dose response (AID 743021)
[5] = IGROV1 cell killing – plate reader, dry powder samples, PAX8 inhibitor project, dose response (AID 743043);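 further: more negative means fewer viable cells or more cytotoxicity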
[6] = toxicity toward immortalized ovarian surface epithelium – cell-based, plate reader, dry powder samples, cytotoxicity control for PAX8 inhibitor project, dose response (AID 743045);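 further: 0% = neutral control median and -100% = positive control median; more negative values mean more cell killing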
[7] = A2780 cell killing – plate reader, dry powder samples, cytotoxicity control, dose response (AID 743046);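 further: 0% = neutral control wells and -100% = cytotoxic reference compound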
[8] = OVCAR8 cell viability loss – plate reader, dry powder samples, PAX8 project, dose response (AID 743197)
[9] = OVCAR-3 cell viability loss – plate reader, dry powder samples, PAX8 inhibitor project, dose response (AID 743044); details: max activity: at 35 µM, stronger effect = lower value unless noted

Measured: max activity

C[C@@H]1CN([C@@H](C)CO)C(=O)Cc2cc(NC(=O)Nc3ccc(C(F)(F)F)cc3)ccc2O[C@H]1CN(C)C(=O)NC1CCCCC1
not listed: [9]
inactive: all other assays above

CC(C)(C)S(=O)N1Cc2cc(C(=O)NCCCN3CCOCC3)nc(-c3cccc(C#CCC4CCCC4)c3)c2[C@@H]1CCO (stereo partly specified)
not listed: [7] | [9]
inactive: all other assays above

COc1ccc2c3c(n(C)c2c1)[C@@H](CO)N(C(=O)Nc1ccc(F)cc1)CC31CCN(S(=O)(=O)c2cccc(C)c2)CC1
not listed: [9]
inactive: all other assays above

C[C@@H]1CN([C@H](C)CO)C(=O)c2cc(NS(=O)(=O)c3ccc(Cl)cc3)ccc2O[C@@H](C)CCCCO[C@H]1CN(C)S(=O)(=O)c1ccc(F)cc1
inactive: [1] | [2] | [3] | [4] | [9] 26.2% [at 1 µM, stronger effect = lower value] | [6]

Cc1ccc(S(=O)(=O)Nc2ccc3c(c2)C(=O)N([C@H](C)CO)C[C@@H](C)[C@@H](CN(C)Cc2ccc4c(c2)OCO4)OCCCC[C@@H](C)O3)cc1
not listed: [7] | [9]
inactive: all other assays above

O=C(C[C@@H]1C[C@@H]2c3cc(NC(=O)Cc4ccncc4)ccc3O[C@@H]2[C@H](CO)O1)NCc1ccc(-c2ccccc2)cc1
not listed: [9]
inactive: all other assays above

O=C(Nc1ccc(F)cc1)N[C@H]1CC[C@H](CCNC(=O)c2cc(Cl)cc(Cl)c2)O[C@H]1CO
not listed: [9]
inactive: all other assays above

C[C@@H]1CCCCO[C@@H](CN(C)Cc2ccc(C(F)(F)F)cc2)[C@H](C)CN([C@@H](C)CO)C(=O)c2cc(NC(=O)Nc3ccc(F)cc3)ccc2O1
not listed: [9]
inactive: all other assays above

COc1cccc(-c2ccc3c(c2)[C@H]2[C@H](CCN2C(=O)NC2CCCCC2)[C@@H](CO)N3C)c1
not listed: [7] | [9]
inactive: all other assays above

O=S(=O)(c1ccccc1F)N1CC[C@H]2[C@H](CO)Nc3ccc(C4=CCCCC4)cc3[C@H]21
not listed: [6] | [8] | [9]
inactive: all other assays above

C[C@@H]1CCCCO[C@H](CN(C)Cc2ccc(C(=O)Nc3ccccc3N)cc2)[C@@H](C)CN([C@@H](C)CO)C(=O)c2cc(NS(=O)(=O)c3ccc(Cl)cc3)ccc2O1
not listed: [6] | [8] | [9]
inactive: all other assays above

C[C@@H]1CCCCO[C@@H](CN(C)S(=O)(=O)c2ccc(Cl)cc2)[C@H](C)CN([C@@H](C)CO)C(=O)c2cc(N(C)C)ccc2O1
not listed: [9]
inactive: all other assays above

C[C@@H]1CN([C@H](C)CO)C(=O)c2cc(NS(=O)(=O)c3ccc(Cl)cc3)ccc2O[C@@H](C)CCCCO[C@@H]1CN(C)Cc1ccc(Cl)c(Cl)c1
not listed: [7] | [9]
inactive: all other assays above

C[C@@H]1CN([C@H](C)CO)S(=O)(=O)c2ccc(C#Cc3ccc(F)cc3)cc2O[C@H]1CN(C)C(=O)NC1CCCCC1
not listed: [9]
inactive: all other assays above

C[C@H]1CN([C@@H](C)CO)C(=O)Cc2cc(NC(=O)Nc3ccc(F)cc3)ccc2O[C@H]1CN(C)Cc1ccc(Cl)c(Cl)c1
not listed: [9]
inactive: all other assays above

COc1ccc(S(=O)(=O)Nc2ccc3c(c2)C(=O)N([C@@H](C)CO)C[C@@H](C)[C@@H](CN(C)Cc2ccc(C(F)(F)F)cc2)OCCCC[C@@H](C)O3)cc1
not listed: [6] | [8] | [9]
inactive: all other assays above

COc1ccccc1S(=O)(=O)N1CC[C@H]2[C@@H](CO)N(C)c3ccc(-c4ccc(C#N)cc4)cc3[C@H]21
not listed: [7] | [9]
inactive: all other assays above

Cc1ccc(-c2ccc([C@H]3[C@@H](CO)N4CCCCN(C(=O)Nc5cccc(F)c5)C[C@H]34)cc2)cc1
not listed: [7] | [9]
inactive: all other assays above

C[C@H](CO)N1C[C@H](C)[C@H](CN(C)Cc2ccc(Cl)c(Cl)c2)OCCCC[C@H](C)Oc2ccc(NS(=O)(=O)c3ccc(F)cc3)cc2C1=O
not listed: [9]
inactive: all other assays above

C[C@@H]1CCCCO[C@H](CN(C)Cc2ccc(C(F)(F)F)cc2)[C@H](C)CN([C@@H](C)CO)C(=O)c2cc(NC(=O)c3ccccc3)ccc2O1
not listed: [6] | [8] | [9]
inactive: all other assays above

C[C@H](CO)N1C[C@H](C)[C@H](CN(C)CC2CCCCC2)Oc2ccc(NS(=O)(=O)c3ccc(Cl)cc3)cc2CC1=O
not listed: [9]
inactive: all other assays above

C[C@@H]1CN([C@H](C)CO)C(=O)c2cc(NS(=O)(=O)c3cccs3)ccc2O[C@@H](C)CCCCO[C@@H]1CN(C)Cc1ccc(C(F)(F)F)cc1
not listed: [9]
inactive: all other assays above

O=C(C[C@@H]1C[C@H]2c3cc(NC(=O)Nc4ccc(C(F)(F)F)cc4)ccc3O[C@H]2[C@H](CO)O1)NCc1ccc(Cl)cc1
not listed: [9]
inactive: all other assays above

C[C@@H]1CCCCO[C@H](CN(C)Cc2ccccc2)[C@H](C)CN([C@@H](C)CO)C(=O)c2cc(NC(=O)Nc3ccc(C(F)(F)F)cc3)ccc2O1
not listed: [6] | [9]
inactive: all other assays above

C[C@@H]1CN([C@H](C)CO)C(=O)c2cccc(NC(=O)Nc3cccc4ccccc34)c2O[C@H]1CN(C)C(=O)Nc1ccc(C(F)(F)F)cc1
not listed: [9]
inactive: all other assays above

C[C@H](O)C#Cc1ccc2c(c1)O[C@@H](CN(C)Cc1ccc(-c3ccccc3)cc1)[C@H](C)CN([C@H](C)CO)S2(=O)=O
not listed: [6] | [8] | [9]
inactive: all other assays above

C[C@@H]1CN([C@H](C)CO)C(=O)c2cc(NC(=O)Nc3ccc(C(F)(F)F)cc3)ccc2O[C@@H](C)CCCCO[C@H]1CN(C)S(=O)(=O)c1ccccc1
not listed: [9]
inactive: all other assays above

C[C@H](CO)N1C[C@H](C)[C@@H](CN(C)Cc2ccc(C(F)(F)F)cc2)OCCCC[C@H](C)Oc2ccc(NC(=O)Cc3ccccc3)cc2C1=O
not listed: [9]
inactive: all other assays above

C[C@H](CO)N1C[C@H](C)[C@@H](CN(C)Cc2ccc(Oc3ccccc3)cc2)Oc2ccc(NS(=O)(=O)c3ccc(F)cc3)cc2CC1=O
inactive: [1] | [2] | [3] | [4] | [9] -23.5% [at 4.2 µM, stronger effect = lower value] | [6] | [7]

N#C[C@@H]1[C@@H](c2ccc(-c3ccccc3F)cc2)[C@@H](CO)N1C(=O)C1CCC1
inactive: [1] | [2] | [3] | [4] | [9] -15.9% | [6] | [7] | [8]

C[C@H](O)C#Cc1cnc2c(c1)C(=O)N([C@H](C)CO)C[C@@H](C)[C@@H](CN(C)Cc1ccc(-c3ccccc3)cc1)O2
inactive: [1] | [2] | [3] | [4] | [9] 29.8% [at 2.1 µM, stronger effect = lower value] | [6] | [7] | [8]

Cc1ccc(S(=O)(=O)Nc2ccc3c(c2)C(=O)N([C@H](C)CO)C[C@@H](C)[C@H](CN(C)S(=O)(=O)c2ccc(C)cc2)OCCCC[C@H](C)O3)cc1
inactive: [1] | [2] | [3] | [4] | [9] 32.9% [at 0.26 µM, stronger effect = lower value] | [6] | [8]

O=C(C[C@@H]1CC[C@@H]2[C@H](COC[C@H](O)CN2S(=O)(=O)c2ccccc2Cl)O1)N1CCC(Cc2ccccc2)CC1
inactive: [1] | [2] | [3] | [4] | [9] -15.3% | [7]
